Laboratory results from the supplement of paper PMC6555819.

Legend:
Test in all cases: PBM binding z-score (relative to random genomic background probes); higher = stronger binding; sequences stand for … in GC…GCGATTGACAGCGTAGAATGAAGG
[1] = test system: RARb homodimer (NR concentration 270 nM)
How it was run: (§1)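 On custom Agilent 4×180K arrays, double-stranded probes with 34-nt variable regions carried direct-repeat seeds, single-nucleotide variants, half-site ablations or random human genomic background. Ligand-free nuclear receptor dimers were applied for 1 h, and binding was read with antibodies against each partner (one per run). Binding z-scores come from regression-normalized fluorescence, with the random background probes as reference.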

[2] = test system: RARg:RXRa (NR concentration 270 nM, RXRa partner concentration 90 nM)
How it was run: as §1

[3] = test system: RARg homodimer (NR concentration 270 nM)
How it was run: as §1

[4] = test system: RXRa DBDmut IVT, anti-RXR (DBD mutation: RXRa K156A/R161A, NR concentration 90 nM)
How it was run: as §1

[5] = test system: RXRa homodimer (NR concentration 180 nM)
How it was run: as §1

[6] = test system: THRa:RXRa (NR concentration 90 nM, RXRa partner concentration 90 nM)
How it was run: as §1

[7] = test system: THRa homodimer (NR concentration 90 nM)
How it was run: as §1

[8] = test system: VDR:RXRa (NR concentration 270 nM, RXRa partner concentration 90 nM)
How it was run: as §1

[9] = test system: VDR homodimer (NR concentration 270 nM)
How it was run: as §1

## TCTCGGAGGACGCGAAAGGTCAGAGCTCGACATC
[1]
  PBM binding z-score: 4.26
[2]
  PBM binding z-score: 4.31
[3]
  PBM binding z-score: 4.12
[4]
  PBM binding z-score: 0.446
[5]
  PBM binding z-score: 4.2
[6]
  PBM binding z-score: 3.01
[7]
  PBM binding z-score: 0.235
[8]
  PBM binding z-score: 2.8
[9]
  PBM binding z-score: 0.581

## GTACCAAGGTGAATAGATCGTTGATGAGTAGGCG
[1]
  PBM binding z-score: 0.231
[2]
  PBM binding z-score: 0.664
[3]
  PBM binding z-score: 0.719
[4]
  PBM binding z-score: -0.335
[5]
  PBM binding z-score: 0.634
[6]
  PBM binding z-score: 1.03
[7]
  PBM binding z-score: 0.372
[8]
  PBM binding z-score: -0.155
[9]
  PBM binding z-score: -0.106

## ATATGTAGGTTACATCCGGGGCATTCAGGCTATG
[1]
  PBM binding z-score: 1.23
[2]
  PBM binding z-score: 1.76
[3]
  PBM binding z-score: 1.3
[4]
  PBM binding z-score: 0.51
[5]
  PBM binding z-score: 1.12
[6]
  PBM binding z-score: 1.83
[7]
  PBM binding z-score: 0.704
[8]
  PBM binding z-score: 1.23
[9]
  PBM binding z-score: 0.977

## TCATATAGATAAAGGTGAAAGTCGAACGATATGA
[1]
  PBM binding z-score: 1.08
[2]
  PBM binding z-score: 1.29
[3]
  PBM binding z-score: 1.2
[4]
  PBM binding z-score: 1.18
[5]
  PBM binding z-score: 1.9
[6]
  PBM binding z-score: 0.819
[7]
  PBM binding z-score: -0.268
[8]
  PBM binding z-score: 0.945
[9]
  PBM binding z-score: -0.308

## CAAACTAGGTCAAAGGTAAAAGTCGAGCCAACCA
[1]
  PBM binding z-score: 2.87
[2]
  PBM binding z-score: 5.02
[3]
  PBM binding z-score: 4.78
[4]
  PBM binding z-score: 2.02
[5]
  PBM binding z-score: 5.74
[6]
  PBM binding z-score: 3.26
[7]
  PBM binding z-score: 0.692
[8]
  PBM binding z-score: 2.98
[9]
  PBM binding z-score: 0.479

## CCTGCTAGGTCAATGCTCAGCTAAAGCAGCTCGC
[1]
  PBM binding z-score: 2.37
[2]
  PBM binding z-score: 3.14
[3]
  PBM binding z-score: 4.3
[4]
  PBM binding z-score: 1.92
[5]
  PBM binding z-score: 1.47
[6]
  PBM binding z-score: 1.97
[7]
  PBM binding z-score: 0.173
[8]
  PBM binding z-score: 0.598
[9]
  PBM binding z-score: -0.26

## TAATATAGGTAAATGCTAGGTGAAAGTCCGATCT
[1]
  PBM binding z-score: 0.28
[2]
  PBM binding z-score: 0.642
[3]
  PBM binding z-score: 0.601
[4]
  PBM binding z-score: 0.344
[5]
  PBM binding z-score: 0.568
[6]
  PBM binding z-score: 1.4
[7]
  PBM binding z-score: 0.419
[8]
  PBM binding z-score: 0.36
[9]
  PBM binding z-score: 0.275

## TCATATAGGTATAAGGTGAAAGTCGGTGTGGTAA
[1]
  PBM binding z-score: 1.17
[2]
  PBM binding z-score: 0.768
[3]
  PBM binding z-score: 0.521
[4]
  PBM binding z-score: 1.77
[5]
  PBM binding z-score: 1.35
[6]
  PBM binding z-score: 2.68
[7]
  PBM binding z-score: 2.4
[8]
  PBM binding z-score: 1.06
[9]
  PBM binding z-score: 0.494

## CCTGCTAGGTCATGGACAGCTAATCTACAGTATG
[1]
  PBM binding z-score: 2.73
[2]
  PBM binding z-score: 4
[3]
  PBM binding z-score: 4.68
[4]
  PBM binding z-score: 1.85
[5]
  PBM binding z-score: 3.17
[6]
  PBM binding z-score: 2.9
[7]
  PBM binding z-score: 0.931
[8]
  PBM binding z-score: 1.56
[9]
  PBM binding z-score: 0.0193

## CCTCGTAGGACAGAAGGTCAGAGCTGTCCGCTTT
[1]
  PBM binding z-score: 3.4
[2]
  PBM binding z-score: 3.02
[3]
  PBM binding z-score: 3.4
[4]
  PBM binding z-score: 0.251
[5]
  PBM binding z-score: 2.18
[6]
  PBM binding z-score: 1.7
[7]
  PBM binding z-score: -0.0633
[8]
  PBM binding z-score: 1.13
[9]
  PBM binding z-score: 0.412

## TCTGCTAGGTCAACGATCGTCAGCTAATCTGCTA
[1]
  PBM binding z-score: 2.88
[2]
  PBM binding z-score: 4.06
[3]
  PBM binding z-score: 4.96
[4]
  PBM binding z-score: 0.835
[5]
  PBM binding z-score: 2.44
[6]
  PBM binding z-score: 2.6
[7]
  PBM binding z-score: 0.335
[8]
  PBM binding z-score: 1.03
[9]
  PBM binding z-score: -0.498

## CCTACTGGGCAATCAGGTCATTGATATCAACGTT
[1]
  PBM binding z-score: 2.16
[2]
  PBM binding z-score: 1.56
[3]
  PBM binding z-score: 1.51
[4]
  PBM binding z-score: 0.0815
[5]
  PBM binding z-score: 1.06
[6]
  PBM binding z-score: 3.13
[7]
  PBM binding z-score: 2.55
[8]
  PBM binding z-score: 2.83
[9]
  PBM binding z-score: 1.29

## GGAACGAGGGAAAGTTGATAGCAGAGTTTGATGG
[1]
  PBM binding z-score: -0.315
[2]
  PBM binding z-score: -0.266
[3]
  PBM binding z-score: 0.0692
[4]
  PBM binding z-score: 0.0118
[5]
  PBM binding z-score: -0.106
[6]
  PBM binding z-score: -0.351
[7]
  PBM binding z-score: -0.268
[8]
  PBM binding z-score: -0.524
[9]
  PBM binding z-score: -0.209

## CAAACTATGTCACCGGAAGGTCAAAGTCCGCATG
[1]
  PBM binding z-score: 4.63
[2]
  PBM binding z-score: 5.37
[3]
  PBM binding z-score: 4.06
[4]
  PBM binding z-score: 1.32
[5]
  PBM binding z-score: 4.15
[6]
  PBM binding z-score: 3.11
[7]
  PBM binding z-score: 1.99
[8]
  PBM binding z-score: 3.84
[9]
  PBM binding z-score: 2.33

## CGAACGAAGGCATGAGTTGATAGCAAATGCCGAT
[1]
  PBM binding z-score: -0.914
[2]
  PBM binding z-score: -0.373
[3]
  PBM binding z-score: -0.278
[4]
  PBM binding z-score: -0.249
[5]
  PBM binding z-score: -0.113
[6]
  PBM binding z-score: -0.643
[7]
  PBM binding z-score: -0.827
[8]
  PBM binding z-score: -0.373
[9]
  PBM binding z-score: -0.193

## ATCTCTAGGTAACAAGTTCAGTTAAAGAGAGGAC
[1]
  PBM binding z-score: 1.9
[2]
  PBM binding z-score: 1.37
[3]
  PBM binding z-score: 1.45
[4]
  PBM binding z-score: 0.748
[5]
  PBM binding z-score: 0.837
[6]
  PBM binding z-score: 1.73
[7]
  PBM binding z-score: 1.16
[8]
  PBM binding z-score: 2.23
[9]
  PBM binding z-score: 2.34

## AGAATGAGGTTACCAAAGATAAGGGAAACGCTTG
[1]
  PBM binding z-score: 0.456
[2]
  PBM binding z-score: 1.85
[3]
  PBM binding z-score: 1.54
[4]
  PBM binding z-score: 1.02
[5]
  PBM binding z-score: 2.18
[6]
  PBM binding z-score: 2.55
[7]
  PBM binding z-score: 0.618
[8]
  PBM binding z-score: 1.07
[9]
  PBM binding z-score: 0.393

## ACTATTAGTTGACTTAGGGCAACCGCTACGACGC
[1]
  PBM binding z-score: 0.908
[2]
  PBM binding z-score: 0.58
[3]
  PBM binding z-score: 0.586
[4]
  PBM binding z-score: 0.636
[5]
  PBM binding z-score: 0.331
[6]
  PBM binding z-score: 1.39
[7]
  PBM binding z-score: 0.625
[8]
  PBM binding z-score: 0.319
[9]
  PBM binding z-score: 0.173

## CGGCCAAGGTCAATGCTAGGTCAGTGAAAGCATT
[1]
  PBM binding z-score: 4.9
[2]
  PBM binding z-score: 7.57
[3]
  PBM binding z-score: 6.96
[4]
  PBM binding z-score: 3.65
[5]
  PBM binding z-score: 5.16
[6]
  PBM binding z-score: 4.29
[7]
  PBM binding z-score: 2.46
[8]
  PBM binding z-score: 4.95
[9]
  PBM binding z-score: 2.22

## AGTCAGAGTTCAGGACGAGGTAACGTAAAGCACG
[1]
  PBM binding z-score: 2.72
[2]
  PBM binding z-score: 4.62
[3]
  PBM binding z-score: 4.28
[4]
  PBM binding z-score: 3.5
[5]
  PBM binding z-score: 3.59
[6]
  PBM binding z-score: 3.79
[7]
  PBM binding z-score: 1.53
[8]
  PBM binding z-score: 3.77
[9]
  PBM binding z-score: 3.75

## AGAACGAGGGCAATGATTTGATAGCACGGGTGGC
[1]
  PBM binding z-score: 0.954
[2]
  PBM binding z-score: 0.982
[3]
  PBM binding z-score: 1.4
[4]
  PBM binding z-score: 1.64
[5]
  PBM binding z-score: 0.834
[6]
  PBM binding z-score: 0.95
[7]
  PBM binding z-score: 0.00137
[8]
  PBM binding z-score: 0.334
[9]
  PBM binding z-score: 0.721

## AGAATGAGGTTATACGTAGATCAGGTAAGAAAGT
[1]
  PBM binding z-score: 1.16
[2]
  PBM binding z-score: 1.68
[3]
  PBM binding z-score: 1.19
[4]
  PBM binding z-score: 1.81
[5]
  PBM binding z-score: 2.31
[6]
  PBM binding z-score: 2.39
[7]
  PBM binding z-score: 1.01
[8]
  PBM binding z-score: 1.58
[9]
  PBM binding z-score: 0.844

## ATATGTAGGTTAAGGGTCATTCACGTTGGTTCGC
[1]
  PBM binding z-score: 3.78
[2]
  PBM binding z-score: 4.72
[3]
  PBM binding z-score: 3.42
[4]
  PBM binding z-score: 2.33
[5]
  PBM binding z-score: 6.15
[6]
  PBM binding z-score: 3.36
[7]
  PBM binding z-score: 1.12
[8]
  PBM binding z-score: 4.75
[9]
  PBM binding z-score: 4.09

## ATCTCTAGGCAAAGATAGTTCAGTGAATGCAAAT
[1]
  PBM binding z-score: 0.533
[2]
  PBM binding z-score: 0.288
[3]
  PBM binding z-score: 0.586
[4]
  PBM binding z-score: -0.0612
[5]
  PBM binding z-score: -0.0781
[6]
  PBM binding z-score: 0.0396
[7]
  PBM binding z-score: -0.577
[8]
  PBM binding z-score: -0.11
[9]
  PBM binding z-score: 0.0259

## TCTATTAGTTGTTTAGGGCAACCGAAACAGCGGA
[1]
  PBM binding z-score: 0.623
[2]
  PBM binding z-score: 0.681
[3]
  PBM binding z-score: 0.7
[4]
  PBM binding z-score: 0.754
[5]
  PBM binding z-score: 0.557
[6]
  PBM binding z-score: 1.07
[7]
  PBM binding z-score: 0.864
[8]
  PBM binding z-score: 0.707
[9]
  PBM binding z-score: 0.463

## ATCTCTAGGTAAGACACAGTTCAGTGAAGAACGC
[1]
  PBM binding z-score: 1.33
[2]
  PBM binding z-score: 0.686
[3]
  PBM binding z-score: 0.694
[4]
  PBM binding z-score: 0.59
[5]
  PBM binding z-score: 0.755
[6]
  PBM binding z-score: 0.849
[7]
  PBM binding z-score: 0.689
[8]
  PBM binding z-score: 1.14
[9]
  PBM binding z-score: 1.37
